Most compounds without a hit are left out; they make up all but 0.38% or so of the library.
Rab7 wt GTP bind: modulators of GTP binding to Rab7, primary screen, biochemical, wildtype, multiplex bead flow cytometry; Rab7 GTPase wild type (dog), Bodipy-FL-GTP binding; GST-Rab7 beads, fluorescent GTP binding; actives lie on both sides; untreated = 100%, excess cold GTP = 0%; GTP binding activity (percent of control), % at 10 µM; 0.055% of 190,000 active;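 active = fluorescent GTP binding to Rab7 beads changed by at least 20 points from the 100% baseline, either direction, mostly lower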;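 note: median green fluorescence of bound Bodipy-FL-GTP per Rab7 bead population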
Rab2A wt mod: modulators of GTP binding to Rab2A wildtype, primary screen, biochemical, dog, bead-based flow cytometry, multiplex | Ras-related protein Rab-2A (Canis lupus familiaris), P61105 | GST-Rab2 wt beads, Bodipy-GTP binding | GTP binding activity, % at 10 µM | 0.19% of 190,000 active;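 active = GTP binding activity at least 20 points away from 100%, either lowered or raised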;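 note: 0% = beads with excess unlabeled GTP and 100% = no-compound control corrected for plate trend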
Rac1 wt modul: wildtype Rac1 GTP binding modulators, primary screen, biochemical, GST-Rac1 beads, flow cytometry, multiplex. Ras-related C3 botulinum toxin substrate 1 (Homo sapiens), P63000. fluorescent GTP binding; actives lie on both sides; 0 = cold GTP competed, 100 = untreated. GTP binding activity (% of control), % at 10 µM. 0.27% of 190,000 active;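 active = GTP binding activity at least 20 points away from the 100% control level, either lower or higher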
Cdc42 wt: modulators of GTP binding to wildtype Cdc42, primary screen, biochemical, multiplex bead flow cytometry, Bodipy-GTP | percent activity (GTP binding), % at 10 µM | 0.2% of 190,000 active | Cell division control protein 42 homolog (Homo sapiens), P60953 | GST-Cdc42 beads; actives lie on both sides | AID 761, 2007;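 active = percent activity GTP binding at least 20 points away from the 100% baseline, either down as inhibitor or up as activator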;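 note: median bead fluorescence of bound Bodipy-FL-GTP at 100 nM; 0% = excess unlabeled GTP control and 100% = no compound control; below 100% means less GTP binding so inhibitor and above means activator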
Target sequence (P60953 whole entry, looked up): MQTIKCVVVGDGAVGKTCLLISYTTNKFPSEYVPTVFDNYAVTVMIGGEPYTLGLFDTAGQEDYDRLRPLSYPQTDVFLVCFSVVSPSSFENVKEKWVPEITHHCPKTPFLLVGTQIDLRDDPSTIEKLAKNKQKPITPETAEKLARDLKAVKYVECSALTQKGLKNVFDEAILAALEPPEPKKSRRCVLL
Rac1 act GTP bind: GTP binding modulators of activated mutant Rac1, primary screen, biochemical, bead-based flow cytometry, multiplex, fluorescent GTP; Ras-related C3 botulinum toxin substrate 1 (Homo sapiens), P63000; GST-Rac1 activated beads; actives lie on both sides; 100% means binding = to untreated wells; percent activity (GTP binding), % at 10 µM; 0.11% of 190,000 active;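 active = GTP binding at least 20 percentage points away from the 100% baseline, in either direction, so actives lie on both sides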
HRas wt GTP bind: modulators of GTP binding to HRas wildtype, primary screen, biochemical, bead-based flow cytometry, multiplex. GTPase HRas (Homo sapiens), P01112. GST-Ras wt beads, Bodipy-FL-GTP binding; actives lie on both sides. GTP binding activity, % at 10 µM. 0.14% of 190,000 active;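 active = GTP binding activity at least 20% away from the 100% baseline, either lowered as inhibitor or raised as activator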;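 note: 0% = unlabeled GTP competition control and 100% = no-compound control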
Target sequence (P01112 whole entry, looked up): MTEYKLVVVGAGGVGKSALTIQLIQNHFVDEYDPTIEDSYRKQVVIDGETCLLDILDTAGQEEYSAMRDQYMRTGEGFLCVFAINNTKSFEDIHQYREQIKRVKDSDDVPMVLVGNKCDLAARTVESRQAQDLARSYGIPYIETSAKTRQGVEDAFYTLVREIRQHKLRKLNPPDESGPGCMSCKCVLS
Starred values were filed as active, the others as inactive; [ ] = another dose, or the depositor's remark.

What do the screens show for `COc1cc2c(-c3ccc(O)cc3)nc3c(c(C)nn3-c3ccccc3)c2cc1OC`?
Rab7 wt GTP bind: 101; Rab2A wt mod: 97; Rac1 wt modul: 99; Cdc42 wt: 93; Rac1 act GTP bind: 99; HRas wt GTP bind: 97

What do the screens show for `Cc1cc(NS(=O)(=O)c2ccc(NC(=O)c3cc4c(=O)n5ccccc5nc4s3)cc2)nc(C)n1`?
Rab7 wt GTP bind: 104; Rab2A wt mod: 80; Rac1 wt modul: 83; Cdc42 wt: 76*; Rac1 act GTP bind: 85; HRas wt GTP bind: 82

Results for CCn1cc(C(=O)OCC(=O)c2cc(C)n(-c3cccc(C(F)(F)F)c3)c2C)c(=O)c2ccc(C)nc21 ?
Rab7 wt GTP bind: 83; Rab2A wt mod: 72*; Rac1 wt modul: 70*; Cdc42 wt: 79*; Rac1 act GTP bind: 74*; HRas wt GTP bind: 80

What do the screens show for `Cc1ccc(S(=O)(=O)N(CC(=O)Nc2ccccc2C(=O)O)c2ccccc2)cc1`?
Rab7 wt GTP bind: 95; Rab2A wt mod: 93; Rac1 wt modul: 94; Cdc42 wt: 95; Rac1 act GTP bind: 91; HRas wt GTP bind: 91

What do the screens show for `CCOC(=O)C1(CCc2ccccc2)CCN(C(=O)CN2C(=O)CSC2=O)CC1`?
Rab7 wt GTP bind: 101; Rab2A wt mod: 98; Rac1 wt modul: 94; Cdc42 wt: 92; Rac1 act GTP bind: 95; HRas wt GTP bind: 96

What do the screens show for `Cc1ccccc1NC(=O)C1CCCN1S(=O)(=O)c1cccc2cccnc12` (stereo unspecified)?
Rab7 wt GTP bind: 109; Rab2A wt mod: 113; Rac1 wt modul: 128*[activator]; Cdc42 wt: 117; Rac1 act GTP bind: 111; HRas wt GTP bind: 113

How did Cc1cccc(/C=N/N(CCO)C2=NS(=O)(=O)c3ccccc32)c1 do in these assays?
Rab7 wt GTP bind: 92; Rab2A wt mod: 81; Rac1 wt modul: 68*; Cdc42 wt: 82; Rac1 act GTP bind: 84; HRas wt GTP bind: 80

How did COc1ccccc1C1(O)CCN(CC(=O)Nc2nc(-c3ccccc3)cs2)CC1 do in these assays?
Rab7 wt GTP bind: 97; Rab2A wt mod: 95; Rac1 wt modul: 97; Cdc42 wt: 96; Rac1 act GTP bind: 94; HRas wt GTP bind: 96

How did CCC(/C=C1\Sc2ccc(OC)cc2N1CC)=C\c1sc2ccc(OC)cc2[n+]1CCCS(=O)(=O)[O-] do in these assays?
Rab7 wt GTP bind: 95; Rab2A wt mod: 92; Rac1 wt modul: 96; Cdc42 wt: 94; Rac1 act GTP bind: 93; HRas wt GTP bind: 94

Results for CN1C(=O)N(C)c2ccc(C=O)c3cccc1c23 ?
Rab7 wt GTP bind: 89; Rab2A wt mod: 82; Rac1 wt modul: 77*; Cdc42 wt: 84; Rac1 act GTP bind: 86; HRas wt GTP bind: 86

How did NS(=O)(=O)c1ccc(N2N=C(c3ccccc3)CC2c2ccccc2)cc1 (stereo unspecified) do in these assays?
Rab7 wt GTP bind: 94; Rab2A wt mod: 100; Rac1 wt modul: 99; Cdc42 wt: 71*; Rac1 act GTP bind: 97; HRas wt GTP bind: 98

What do the screens show for `C/C(=C1/SC(=S)N(CCC(=O)O)C1=O)c1ccc(O)cc1`?
Rab7 wt GTP bind: 86; Rab2A wt mod: 85; Rac1 wt modul: 92; Cdc42 wt: 85; Rac1 act GTP bind: 77*; HRas wt GTP bind: 88

Results for NC(N)=NS(=O)(=O)c1ccc(NC(=S)NC(=O)c2ccc3c(c2)OCO3)cc1 ?
Rab7 wt GTP bind: 100; Rab2A wt mod: 114; Rac1 wt modul: 123*[activator]; Cdc42 wt: 109; Rac1 act GTP bind: 105; HRas wt GTP bind: 111

How did CNc1ncc(C(=O)c2ccccc2)s1 do in these assays?
Rab7 wt GTP bind: 99; Rab2A wt mod: 99; Rac1 wt modul: 101; Cdc42 wt: 101; Rac1 act GTP bind: 99; HRas wt GTP bind: 102

Results for C/C(=C\c1ccccc1)C(=O)NCc1ccco1 ?
Rab7 wt GTP bind: 102; Rab2A wt mod: 97; Rac1 wt modul: 97; Cdc42 wt: 93; Rac1 act GTP bind: 94; HRas wt GTP bind: 96

How did Cc1cc(C)nc(NS(=O)(=O)c2ccc(N/C=C/C(=O)c3ccc(Cl)cc3)cc2)n1 do in these assays?
Rab7 wt GTP bind: 100; Rab2A wt mod: 98; Rac1 wt modul: 99; Cdc42 wt: 99; Rac1 act GTP bind: 99; HRas wt GTP bind: 98

How did Cc1ccc2sc(NNC(=O)c3cc(=O)c4ccccc4o3)nc2c1C do in these assays?
Rab7 wt GTP bind: 100; Rab2A wt mod: 85; Rac1 wt modul: 83; Cdc42 wt: 81; Rac1 act GTP bind: 77*; HRas wt GTP bind: 85

How did CC12CS(=O)(=O)CC1SC(=S)N2Cc1ccccc1 (stereo unspecified) do in these assays?
Rab7 wt GTP bind: 97; Rab2A wt mod: 98; Rac1 wt modul: 102; Cdc42 wt: 97; Rac1 act GTP bind: 95; HRas wt GTP bind: 98

What do the screens show for `Cc1[nH]n2c(=O)c3c(nc2c1-c1ccc(F)cc1)CCCC3`?
Rab7 wt GTP bind: 92; Rab2A wt mod: 87; Rac1 wt modul: 81; Cdc42 wt: 87; Rac1 act GTP bind: 88; HRas wt GTP bind: 87

Results for COc1ccc(N/C=C/c2nc(SC)nnc2C)cc1 ?
Rab7 wt GTP bind: 90; Rab2A wt mod: 66*; Rac1 wt modul: 64*; Cdc42 wt: 67*; Rac1 act GTP bind: 81; HRas wt GTP bind: 69*

Results for OCCC1CN(Cc2ccccc2O)CCN1CCc1ccccc1 (stereo unspecified) ?
Rab7 wt GTP bind: 10*; Rab2A wt mod: 16*; Rac1 wt modul: 12*; Cdc42 wt: 16*; Rac1 act GTP bind: 13*; HRas wt GTP bind: 18*

What do the screens show for `CC(C)N(C(=O)CSc1nnc(Cc2csc(Nc3ccccc3)n2)o1)C(C)C`?
Rab7 wt GTP bind: 96; Rab2A wt mod: 98; Rac1 wt modul: 98; Cdc42 wt: 101; Rac1 act GTP bind: 97; HRas wt GTP bind: 97

Results for O=C(NC1CCCCC1)c1cc([N+](=O)[O-])[nH]n1 ?
Rab7 wt GTP bind: 109; Rab2A wt mod: 109; Rac1 wt modul: 127*[activator]; Cdc42 wt: 111; Rac1 act GTP bind: 108; HRas wt GTP bind: 111

Results for Nc1c(S(=O)(=O)c2ccccc2)c2nc3ccccc3nc2n1C1CC1 ?
Rab7 wt GTP bind: 91; Rab2A wt mod: 86; Rac1 wt modul: 78*; Cdc42 wt: 82; Rac1 act GTP bind: 90; HRas wt GTP bind: 85

What do the screens show for `CCOC(=O)C1=NN(C(=O)c2ccc(OC)cc2)C(O)(c2ccc(Cl)cc2)C1` (stereo unspecified)?
Rab7 wt GTP bind: 95; Rab2A wt mod: 96; Rac1 wt modul: 99; Cdc42 wt: 100; Rac1 act GTP bind: 98; HRas wt GTP bind: 98

Screens deposited in PubChem BioAssay by NMMLSC.
